# Measurements taken from PubChem BioAssay (Tox21).
# Results filed as inconclusive are left out. A call without a number means that no potency is given here. Values without a mark were called inactive. Active and inactive are the calls of the source. Calls follow the shape of the full dose curve.
# Biological target: Beta-2 adrenergic receptor (Homo sapiens) (UniProt P07550)
# Experiment: Adrenergic beta2 receptor (ADRB2) small molecule agonists, cell-based qHTS assay (AID 1963593);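 as to activation: CHO cells stably overexpressing human ADRB2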
# How it was run: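 CHO cells stably over-expressing ADRB2 were plated overnight at 37C, then dosed with compounds plus a stimulation mix containing 100uM IBMX and 25uM Ro-20-1724 for 0.5hr at room temperature. cAMP was measured by HTRF competition, 1hr.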
# Potency is read from the fitted curve at half-maximal effect.
# Beta-2 adrenergic receptor (Homo sapiens), sequence (P07550 whole entry, looked up): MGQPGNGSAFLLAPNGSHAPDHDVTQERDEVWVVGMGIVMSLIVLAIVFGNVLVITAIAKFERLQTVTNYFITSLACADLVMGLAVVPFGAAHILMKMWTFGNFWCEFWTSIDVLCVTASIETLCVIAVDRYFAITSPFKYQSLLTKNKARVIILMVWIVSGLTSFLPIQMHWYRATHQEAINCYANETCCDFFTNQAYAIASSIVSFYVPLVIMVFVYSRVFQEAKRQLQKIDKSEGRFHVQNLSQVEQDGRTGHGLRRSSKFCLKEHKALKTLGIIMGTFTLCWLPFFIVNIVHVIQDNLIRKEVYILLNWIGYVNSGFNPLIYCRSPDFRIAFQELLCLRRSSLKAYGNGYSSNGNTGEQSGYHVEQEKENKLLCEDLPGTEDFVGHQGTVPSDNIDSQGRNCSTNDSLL
Structure (SMILES),Potency,activation
CC1=NS(=O)(=O)c2cc(Cl)ccc2N1,inactive,–
Cc1cn[nH]c1,inactive,–
CCN1CC(CCN2CCOCC2)C(c2ccccc2)(c2ccccc2)C1=O (configuration not stated),inactive,–
O=NN(CCCl)C(=O)NC1CCCCC1,inactive,–
Nc1nc2c(ncn2COC(CO)CO)c(=O)[nH]1,inactive,–
NCCCNCCSP(=O)(O)O,–,-33.3% [at 8.39 µM]
O=C(Oc1ccccc1C(=O)O)c1ccccc1O,inactive,–
NC(=O)NC(=O)Cc1ccccc1,inactive,–
CCN(CCO)CCCC(C)Nc1ccnc2cc(Cl)ccc12 (configuration not stated),–,0.519% [at 8.39 µM]
O=C1OCCN1/N=C/c1ccc([N+](=O)[O-])o1,inactive,–
O=NN(CCCl)C(=O)NCCCl,inactive,–
Cc1cccc(C(C)(C)C)c1O,inactive,–
CCn1cc(C(=O)O)c(=O)c2cc(F)c(N3CCNCC3)cc21,inactive,–
Cc1ccc(C(=O)c2ccc(CC(=O)O)n2C)cc1,inactive,–
Cc1cccc(C)c1OCC(C)N (configuration not stated),inactive,–
CN(Cc1cc(Br)cc(Br)c1N)C1CCCCC1,inactive,–
Oc1ccccc1Cc1ccccc1O,inactive,–
C[Si](C)(CCCN)O[Si](C)(C)CCCN,inactive,–
Nc1nc2c(ncn2CCC(CO)CO)c(=O)[nH]1,inactive,–
CN1CCN(CCCN2c3ccccc3Sc3ccc(Cl)cc32)CC1,inactive,–
NC(N)=NC(=O)Cc1c(Cl)cccc1Cl,inactive,–

Structure (SMILES),Potency,activation
CCCCN1CCCC[C@H]1C(=O)Nc1c(C)cccc1C,inactive,–
C[C@]12CCC(=O)C=C1CC[C@@H]1[C@@H]2[C@@H](O)C[C@@]2(C)[C@H]1CC[C@]2(O)C(=O)COC(=O)CCC(=O)O,inactive,–
NS(=O)(=O)c1cc(C2(O)NC(=O)c3ccccc32)ccc1Cl (configuration not stated),inactive,–
CCOC(=O)c1ccc(NC(=O)CN2CCCCC2)cc1,inactive,–
C=COCC(C)C,inactive,–
Nc1ccc(S(=O)(=O)O)c(N)c1,inactive,–
Cc1ccccc1N1CCN(CCc2nnc3n2CCCC3)CC1,inactive,–
O=C1CCC(C2CCCCC2)CC1,inactive,–
Nc1cc(C(F)(F)F)ccc1S,inactive,–
CCCCc1ccc2c(n1)[C@@H](c1ccc(OC)cc1C[C@H](C)C(=O)O)[C@H](C(=O)O)[C@H]2c1ccc2c(c1)OCO2,inactive,–
O=C1c2ccccc2C(=O)N1CCl,inactive,–
C=C/C(C)=C/C/C=C(\C)CCC=C(C)C,inactive,–
Cc1ccc2c(c1[N+](=O)[O-])C(=O)c1ccccc1C2=O,inactive,–
O=C(Nc1ccc2c(O)c(N=Nc3ccc(N=Nc4ccc(S(=O)(=O)O)cc4)cc3)c(S(=O)(=O)O)cc2c1)c1ccccc1,inactive,–
COCCCN1CCC(NC(=O)c2cc(Cl)c(N)c3c2OCC3)CC1,inactive,–
C=CCOC(=O)/C=C\C(=O)OCC=C,inactive,–
O=C1CCCN1CCO,inactive,–
CO[C@@H]1[C@H](OC(=O)/C=C/C=C/C=C/C=C/C(=O)O)CC[C@]2(CO2)[C@H]1[C@@]1(C)O[C@@H]1CC=C(C)C,inactive,–
OCCSc1ccccc1,inactive,–
CC[C@H](NC(C)C)[C@H](O)c1ccc(O)c2[nH]c(=O)ccc12,1.7 nM (active),–
O=C(OC1C[C@H]2CC[C@@H](C1)[N+]21CCCC1)C(O)(c1ccccc1)c1ccccc1 (some centres not stated),inactive,–
